Most compounds without a hit are left out; they make up all but 1.8% or so of the library.
PKD1 inh – inhibitors of human PKD1 kinase, biochemical, fluorescence polarization. PKD1 kinase fluorescence polarization assay. actives 0.056% (n = 200,000). Serine/threonine-protein kinase D1 (Homo sapiens), Q15139. inhibition, % (concentration not given with the values)
VLA-4 inh – inhibition in human VLA-4 binding assay, primary screen, VLA-4 allosteric modulator project, MLPCN library, flow cytometry, VLA-4 expressing cells; ligand binding flow cytometry; inhibition, % (about 7 µM as worked out from the volumes in the protocol); actives 0.2% (n = 330,000); AID 2557, 2010
LANA-H2B inh – blockers of LANA interaction with H2A/H2B – biochemical, FP readout, HTS, primary screen; Protein LANA1 (Human herpesvirus 8 type P (isolate GK18)), Q9QR71; cell-free LANA-H2A/H2B peptide, fluorescence polarization; inhibition, % (concentration not given with the values); actives 0.6% (n = 320,000); AID 2629, 2010; in the data active means inhibition mostly above about 10%, no sharp cut-off; inactive means mostly below about 6.7%
GRK2 inh – compounds blocking aptamer binding on GRK2 – biochemical, human GRK2, bead flow cytometry, HTS, primary screen; Beta-adrenergic receptor kinase 1 (Homo sapiens), P25098; FAM-aptamer displacement from GRK2; inhibition of aptamer binding, % at 10 µM; actives 0.59% (n = 330,000); AID 488847, 2010;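 active means inhibition of aptamer binding above 40%, roughly 3 SD of noise, on plates passing a quality check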;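 further: median bead fluorescence of bound FAM aptamer so fluorescent compounds give negative values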
DSG3 Ab inh – inhibitors of pemphigus antibody binding to DSG3, primary screen, biochemical, bead-based, flow cytometry, scFv-GFP; Desmoglein-3 (Homo sapiens), P32926; DSG3-coupled beads, scFv-anti-DSG3-GFP binding; active compounds read low; binding (percent of control), % at 10 µM; actives 0.48% (n = 310,000); AID 588358, 2011;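 active means binding more than 3 SD below its plate's average and above zero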;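 further: hits lower antibody fragment binding to DSG3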
HDAC3 inhib – HDAC3 deacetylase inhibitors, primary screen, biochemical, fluorescence, cell-free homogeneous; Histone deacetylase 3 (Homo sapiens), O15379; recombinant HDAC3, fluorogenic peptide/trypsin coupled; inhibition, % at 8.3 µM; actives 0.15% (n = 320,000); in the data active means inhibition above about 26%, passing the limit was not always enough
VLA-4 allo CP – retest of VLA-4 allosteric modulators, confirmation, cell-based, cherry-picked plates, U937, HUTS-21 LIBS antibody; AID 2813, 2010; actives 2% (n = 1,300); shares compounds with VLA-4 inh; inhibition, % at 6.7 µM; U937 cells, HUTS-21 LIBS mAb binding, flow cytometry; LDV ligand present at threefold Kd; in the data active means inhibition above about 40%;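 further: 0% = ligand without compound and 100% = no ligand background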
An asterisk follows results filed as active; i = inactive; u = inconclusive; x = no result shown. Unless noted, no stated cut-off is given here; in the data, active means inhibition above about 50%; inactive means the rest.

SMILES	PKD1 inh	VLA-4 inh	LANA-H2B inh	GRK2 inh	DSG3 Ab inh	HDAC3 inhib	VLA-4 allo CP
COc1ccc(N(C)C(=O)c2cc3c(s2)-c2ccc(Cl)cc2S(=O)(=O)C3)c(OC)c1	x	1	3	0	u	7	x
O=C(O)CCCC(=O)Nc1cccc(-c2nc3ccccc3[nH]2)c1	5	7	-2	0	93	-25	x
Cc1ccccc1N1CCN(C(=O)NCc2cccc(Cl)c2)CC1	x	6	3	0	102	4	x
COc1cccc(C(=O)O/N=C(\N)c2ccc(C)cc2)c1	x	42	-1	0	89	3	-22
O=C(Nc1ccc(Cl)c(Cl)c1)OCc1cnc(Cl)s1	0	2	x	0	105	x	10
CC(C)[C@@H]1CN=C(N)N1C[C@@H]1CCCN1C[C@H](C)N1C[C@@H](Cc2ccccc2)N(CCc2ccc(Cl)c(Cl)c2)C1=N	x	53*	x	0	126	x	3
CCN1C(=O)[C@H]2[C@@H](c3ccc(C)cc3)N[C@]3(CCCN(Cc4ccc(F)cc4)C3=O)[C@H]2C1=O	x	x	x	x	111	x	x
Cc1cc(C)n(/C(=C\N(C)C)C(=O)c2ccc(Cl)cc2)n1	-7	15	1	0	115	-11	x
Cc1nnc(SC(C)C(=O)N(C)C2CCCCC2)n1N (stereo unspecified)	x	2	-5	0	106	-7	x
CCC(=O)c1cn(CC(=O)Nc2cccc(OC)c2)c2ccccc12	x	11	0	0	104	-13	6
CCN(C(=O)COC(=O)CCC(=O)c1ccc(C)cc1)c1c(N)n(Cc2ccccc2)c(=O)[nH]c1=O	x	x	x	x	99	x	x
CNS(=O)(=O)c1cccc(C(=O)OCC(=O)NC2CCCC(C)C2C)c1 (stereo unspecified)	x	-12	-5	0	96	-4	-1
COc1ccc(CNC(=O)c2cc3c(s2)CN(Cc2ccccc2)C3)cc1	6	-12	x	0	109	x	x
CCN(CC(=O)Nc1ccccc1C(F)(F)F)C(=O)C1CCC1	x	-1	-13	1	98	4	x
COc1ccc(NC(=O)Cn2cc(C(C)=O)c3ccccc32)cc1	x	7	3	1	98	-5	3
C[C@]12C=CC(=O)C=C1CC[C@@H]1C2C(O)C[C@@]2(C)C1CC[C@]2(O)C(=O)COC(=O)CCC(=O)NC(CC(=O)O)C(=O)O (stereo partly specified)	x	-5	-3	2	100	5	x
COc1cc(C(=O)OCC(=O)Nc2c(F)c(F)c(F)c(F)c2F)cc(OC)c1OC	-9	-10	-5	1	95	6	0
COCCCn1[nH]c2c3c(ccc2c1=O)C(=O)c1ccccc1C3=O	12	92*	7	3	121	4	-1
COc1ccc(S(=O)(=O)Nc2cccc(-c3ccc4nncn4n3)c2)c(OC)c1	x	22	3	0	98	12	x
CCN(CC)C(=O)c1cc(-c2ccc3c(c2)OCO3)on1	x	55*	-1	0	u	-3	-6
CCCOc1ccc(-c2cc(C(=O)NCC3CCCO3)c3ccccc3n2)cc1 (stereo unspecified)	6	43	8	3	105	-8	-5
Cn1c(=O)c2c(nc(SCC(=O)NCc3ccc4c(c3)OCO4)n2Cc2ccc(F)cc2)n(C)c1=O	-9	0	-2	0	102	-1	x
CCOc1ccccc1C(=O)Nc1cc(C(=O)NCC(C)C)ccc1Cl	-8	17	-6	1	x	0	x
Cc1cc(C)cc(NC(=O)COC(=O)CCCC2=NS(=O)(=O)c3ccccc3N2)c1	8	11	-5	2	96	5	x
O=C(NC1=NCCS1)c1ccc(Cl)c(S(=O)(=O)N2CCOCC2)c1	-2	2	-3	3	107	-2	x
SMILES	PKD1 inh	VLA-4 inh	LANA-H2B inh	GRK2 inh	DSG3 Ab inh	HDAC3 inhib	VLA-4 allo CP
C=CCC[C@H](Cc1ccc(F)cc1)C(=O)OC[C@@H](Cc1c[nH]c2ccccc12)NC(=O)[C@H](CC=C)CC(=O)NCCO	x	5	-9	3	102	u	x
Cc1ccccc1C(=O)N1CCC(C(=O)Nc2ccccc2Cl)CC1	x	2	1	5	x	-5	0
COc1cc2c(cc1OC)C(c1cc(OC)c(OC)cc1[N+](=O)[O-])N(C(C)=O)CC2 (stereo unspecified)	x	41	1	1	95	-5	-7
Cc1ccccc1C(=O)OCC(=O)N(C)c1ccccc1	x	7	0	1	x	3	x
O=C1CN(C(=O)c2ccc3nc(Cc4cccc(Cl)c4)oc3c2)CCN1	x	5	2	0	102	4	x
O=C(Nc1ccccc1)OCc1cncs1	3	7	0	4	96	-1	6
COc1cccc(N(CC(=O)NC2CCCCC2)C(=O)CCCC(=O)Nc2ccccn2)c1	x	2	3	0	99	-4	x
Cc1ccc(NC(=O)CN2CCCCCC2)cc1[N+](=O)[O-]	9	-3	-1	0	100	-3	x
C=CC[C@@H](CC(=O)N[C@@H](CO)Cc1ccccc1)C(=O)N[C@H](COC(=O)[C@@H](CC=C)Cc1ccc(F)cc1)Cc1ccccc1	x	6	2	0	101	0	x
O=C(O)CCC(=O)Nc1ccc(S(=O)(=O)Nc2nccs2)cc1	-3	56*	-6	0	96	-4	-3
Cc1ccc(C(=O)Nc2cccc(-c3ccc(N4CCOCC4)nn3)c2)cc1[N+](=O)[O-]	x	-13	0	0	101	4	x
COc1ccc(C2c3ccc4ccccc4c3Oc3ncn(CCCN(C)C)c(=N)c32)cc1 (stereo unspecified)	x	45	1	0	117	18	27
NS(=O)(=O)c1ccc(CNC(=O)C(Cc2ccccc2)NS(=O)(=O)c2ccccc2F)cc1 (stereo unspecified)	x	43	-5	1	89	3	-9
CN1C(=O)C(C)(C)c2cc(S(=O)(=O)NCCc3ccc(Cl)cc3)ccc21	x	-7	-4	2	105	5	-5
CCC(C)NC(=O)C1CCC(=O)N1CCc1ccccc1 (stereo unspecified)	x	6	1	1	93	12	x
COc1ccc2nc3sc(C(=O)N4CCN(C)CC4)cc3cc2c1	-6	-12	-3	0	101	-4	x
Cc1nsc(Nc2ccccc2)c1C#N	8	-7	0	0	101	11	x

High-throughput results (PubChem BioAssay)
